The full data set covers some 8,800 targets. This sample favours those with a hit. About 0.5% of all pairs of compound and target were hits. Unmarked numbers belong to inactive results.
Experiments:
Test in all cases: log2 fold change, soluble protein after heating vs DMSO (PISA); higher = thermal stabilisation; K562 lysate, 10 uM; active = over 0.2 and 3.5 SD of the protein, either way, in both replicates (recomputed)
lapatinib = compound: CS(=O)(=O)CCNCc1ccc(-c2ccc3ncnc(Nc4ccc(OCc5cccc(F)c5)c(Cl)c4)c3c2)o1 [lapatinib]
How it was run: (§1)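 K562 pellets were dounce-homogenised in PBS pH 7.4 containing 1 mM MgCl2, and the crude extract, at 1 mg/mL protein, was exposed to 10 μM compound for 30 min. Aliquots were heated for 3 min across 48°C-58°C, pooled, brought to 0.5% NP-40 at 4°C and spun at 21,000xg for 90 min, with the supernatant taken as soluble protein. TMTpro 16plex LC-MS/MS with equalised channel sums quantified that protein. Values are log-two fold changes in thermal stability relative to solvent controls, taken from duplicates.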

pictilisib = compound: CS(=O)(=O)N1CCN(Cc2cc3nc(-c4cccc5[nH]ncc45)nc(N4CCOCC4)c3s2)CC1 [pictilisib]
How it was run: as §1

crizotinib = compound: C[C@@H](Oc1cc(-c2cnn(C3CCNCC3)c2)cnc1N)c1c(Cl)ccc(F)c1Cl [crizotinib]
How it was run: as §1

[1] = compound: C[C@H](C1=CC=C(C=C1)C(=O)NC2=C3C=CNC3=NC=C2)N
How it was run: as §1

duvelisib = compound: C[C@H](Nc1ncnc2nc[nH]c12)c1cc2cccc(Cl)c2c(=O)n1-c1ccccc1 [duvelisib]
How it was run: as §1

gandotinib = compound: Cc1cc(Nc2cc(CN3CCOCC3)c3nc(C)c(Cc4ccc(Cl)cc4F)n3n2)n[nH]1 [gandotinib]
How it was run: as §1

tozasertib = compound: Cc1cc(Nc2cc(N3CCN(C)CC3)nc(Sc3ccc(NC(=O)C4CC4)cc3)n2)n[nH]1 [tozasertib]
How it was run: as §1

doramapimod = compound: Cc1ccc(-n2nc(C(C)(C)C)cc2NC(=O)Nc2ccc(OCCN3CCOCC3)c3ccccc23)cc1 [doramapimod]
How it was run: as §1

bafetinib = compound: Cc1ccc(NC(=O)c2ccc(CN3CC[C@H](N(C)C)C3)c(C(F)(F)F)c2)cc1Nc1nccc(-c2cncnc2)n1 [bafetinib]
How it was run: as §1

[2] = compound: Cc1cccc(CC(=O)N2CCc3c2ccc(-c2cn(C)c4ncnc(N)c24)c3F)n1
How it was run: as §1

nilotinib = compound: Cc1cn(-c2cc(NC(=O)c3ccc(C)c(Nc4nccc(-c5cccnc5)n4)c3)cc(C(F)(F)F)c2)cn1 [nilotinib]
How it was run: as §1

[3] = compound: Cc1nc(Nc2n[nH]c3c2CN(C(=O)N[C@H](CN(C)C)c2ccccc2)C3(C)C)c2sccc2n1
How it was run: as §1

dasatinib = compound: Cc1nc(Nc2ncc(C(=O)Nc3c(C)cccc3Cl)s2)cc(N2CCN(CCO)CC2)n1 [dasatinib]
How it was run: as §1

[4] = compound: Cc1ncc(-c2ccnc(Nc3ccc(S(C)(=O)=O)cc3)n2)n1C(C)C
How it was run: as §1

[5] = compound: Cn1cc(-c2ccc3c(c2)CCN3C(=O)Cc2cccc(C(F)(F)F)c2)c2c(N)ncnc21
How it was run: as §1

quisinostat = compound: Cn1cc(CNCC2CCN(c3ncc(C(=O)NO)cn3)CC2)c2ccccc21 [quisinostat]
How it was run: as §1

tipifarnib = compound: Cn1cncc1[C@@](N)(c1ccc(Cl)cc1)c1ccc2c(c1)c(-c1cccc(Cl)c1)cc(=O)n2C [tipifarnib]
How it was run: as §1

[6] = compound: NC(=O)Nc1cc(-c2cccc(F)c2)sc1C(=O)N[C@H]1CCCNC1
How it was run: as §1

[7] = compound: NC(=O)c1cnc(N[C@@H]2CCCC[C@@H]2N)nc1Nc1cccc(-n2nccn2)c1
How it was run: as §1

[8] = compound: NC1(c2ccc(-c3nc4ccn5c(=O)[nH]nc5c4cc3-c3ccccc3)cc2)CCC1
How it was run: as §1

Chain of UniProt P42695 (P42695 whole entry, looked up): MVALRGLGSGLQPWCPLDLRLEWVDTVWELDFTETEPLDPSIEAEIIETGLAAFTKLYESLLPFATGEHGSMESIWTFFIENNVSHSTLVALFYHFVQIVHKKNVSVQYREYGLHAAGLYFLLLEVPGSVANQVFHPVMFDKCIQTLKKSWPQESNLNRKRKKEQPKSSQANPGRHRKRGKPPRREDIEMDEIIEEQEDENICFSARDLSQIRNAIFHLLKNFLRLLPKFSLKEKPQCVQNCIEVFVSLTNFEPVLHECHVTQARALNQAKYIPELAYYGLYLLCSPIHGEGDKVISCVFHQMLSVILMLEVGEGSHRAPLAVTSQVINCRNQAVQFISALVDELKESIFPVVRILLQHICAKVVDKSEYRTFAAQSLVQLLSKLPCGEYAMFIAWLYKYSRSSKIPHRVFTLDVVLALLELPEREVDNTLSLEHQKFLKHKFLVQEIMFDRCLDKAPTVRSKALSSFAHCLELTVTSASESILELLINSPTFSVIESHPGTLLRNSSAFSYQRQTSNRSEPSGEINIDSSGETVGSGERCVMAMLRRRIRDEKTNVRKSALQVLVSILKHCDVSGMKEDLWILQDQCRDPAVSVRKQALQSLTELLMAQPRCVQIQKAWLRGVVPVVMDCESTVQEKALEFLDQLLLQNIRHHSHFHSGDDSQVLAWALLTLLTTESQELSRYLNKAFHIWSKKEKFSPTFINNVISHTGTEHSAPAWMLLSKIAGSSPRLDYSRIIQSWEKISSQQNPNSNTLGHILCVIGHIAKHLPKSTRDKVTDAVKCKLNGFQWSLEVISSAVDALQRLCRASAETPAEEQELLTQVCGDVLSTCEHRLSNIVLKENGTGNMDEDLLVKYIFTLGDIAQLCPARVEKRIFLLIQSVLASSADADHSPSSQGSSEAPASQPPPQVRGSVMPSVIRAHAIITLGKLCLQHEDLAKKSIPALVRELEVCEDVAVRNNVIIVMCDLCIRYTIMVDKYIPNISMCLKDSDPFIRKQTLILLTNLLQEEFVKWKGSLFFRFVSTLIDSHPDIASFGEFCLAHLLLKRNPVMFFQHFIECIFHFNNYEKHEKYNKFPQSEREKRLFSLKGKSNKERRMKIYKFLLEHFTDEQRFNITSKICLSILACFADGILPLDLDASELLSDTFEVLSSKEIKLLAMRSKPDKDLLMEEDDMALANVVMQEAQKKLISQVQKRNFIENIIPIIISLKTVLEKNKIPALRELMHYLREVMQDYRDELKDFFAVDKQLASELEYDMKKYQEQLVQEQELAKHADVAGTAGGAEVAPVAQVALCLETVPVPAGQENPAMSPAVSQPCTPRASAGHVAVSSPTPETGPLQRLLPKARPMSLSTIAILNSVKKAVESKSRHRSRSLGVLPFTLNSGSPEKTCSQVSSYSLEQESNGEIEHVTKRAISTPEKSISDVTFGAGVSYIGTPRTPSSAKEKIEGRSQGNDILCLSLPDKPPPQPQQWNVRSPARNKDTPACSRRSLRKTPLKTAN
Chain of UniProt Q504Q3 (Q504Q3 whole entry, looked up): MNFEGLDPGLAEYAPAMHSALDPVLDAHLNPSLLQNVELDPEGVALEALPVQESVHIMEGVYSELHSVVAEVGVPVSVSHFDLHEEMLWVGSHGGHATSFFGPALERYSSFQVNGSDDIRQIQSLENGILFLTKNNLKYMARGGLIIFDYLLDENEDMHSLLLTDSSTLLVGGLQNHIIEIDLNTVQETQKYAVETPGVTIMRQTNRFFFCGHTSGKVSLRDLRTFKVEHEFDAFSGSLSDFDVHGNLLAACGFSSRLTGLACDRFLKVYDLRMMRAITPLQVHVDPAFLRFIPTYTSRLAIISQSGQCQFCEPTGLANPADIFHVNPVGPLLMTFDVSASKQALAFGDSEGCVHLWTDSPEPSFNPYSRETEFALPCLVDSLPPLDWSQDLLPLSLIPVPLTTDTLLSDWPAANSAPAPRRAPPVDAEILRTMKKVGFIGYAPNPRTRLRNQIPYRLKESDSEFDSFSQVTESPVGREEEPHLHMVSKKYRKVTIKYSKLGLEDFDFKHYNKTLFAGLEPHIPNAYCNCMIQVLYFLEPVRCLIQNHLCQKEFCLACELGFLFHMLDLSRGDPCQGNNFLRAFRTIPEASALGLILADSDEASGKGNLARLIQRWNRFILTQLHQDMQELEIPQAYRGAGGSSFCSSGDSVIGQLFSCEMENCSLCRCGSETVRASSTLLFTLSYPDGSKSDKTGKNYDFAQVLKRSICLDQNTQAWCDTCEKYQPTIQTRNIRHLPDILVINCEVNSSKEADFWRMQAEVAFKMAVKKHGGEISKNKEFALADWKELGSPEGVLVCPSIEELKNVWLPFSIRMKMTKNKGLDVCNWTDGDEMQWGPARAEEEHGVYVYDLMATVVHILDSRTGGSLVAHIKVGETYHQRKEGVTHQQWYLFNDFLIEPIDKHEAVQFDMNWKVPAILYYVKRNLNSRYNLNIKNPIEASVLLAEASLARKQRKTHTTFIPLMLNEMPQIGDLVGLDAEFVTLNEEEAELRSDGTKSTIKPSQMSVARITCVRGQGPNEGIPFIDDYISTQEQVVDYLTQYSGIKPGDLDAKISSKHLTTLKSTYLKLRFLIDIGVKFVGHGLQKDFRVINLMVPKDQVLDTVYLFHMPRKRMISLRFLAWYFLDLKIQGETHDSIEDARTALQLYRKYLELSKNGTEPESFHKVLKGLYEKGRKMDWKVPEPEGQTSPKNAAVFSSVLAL
Chain of UniProt Q9Y314 (Q9Y314 whole entry, looked up): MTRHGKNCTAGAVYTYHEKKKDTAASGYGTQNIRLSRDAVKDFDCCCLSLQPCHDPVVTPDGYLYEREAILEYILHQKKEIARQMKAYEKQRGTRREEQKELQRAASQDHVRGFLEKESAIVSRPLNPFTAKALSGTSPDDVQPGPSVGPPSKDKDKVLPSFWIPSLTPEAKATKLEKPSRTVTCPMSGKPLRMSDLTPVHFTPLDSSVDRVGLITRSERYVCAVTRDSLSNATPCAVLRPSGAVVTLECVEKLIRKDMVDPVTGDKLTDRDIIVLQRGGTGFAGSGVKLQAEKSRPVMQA
Chain of UniProt Q6IBW4 (Q6IBW4 whole entry, looked up): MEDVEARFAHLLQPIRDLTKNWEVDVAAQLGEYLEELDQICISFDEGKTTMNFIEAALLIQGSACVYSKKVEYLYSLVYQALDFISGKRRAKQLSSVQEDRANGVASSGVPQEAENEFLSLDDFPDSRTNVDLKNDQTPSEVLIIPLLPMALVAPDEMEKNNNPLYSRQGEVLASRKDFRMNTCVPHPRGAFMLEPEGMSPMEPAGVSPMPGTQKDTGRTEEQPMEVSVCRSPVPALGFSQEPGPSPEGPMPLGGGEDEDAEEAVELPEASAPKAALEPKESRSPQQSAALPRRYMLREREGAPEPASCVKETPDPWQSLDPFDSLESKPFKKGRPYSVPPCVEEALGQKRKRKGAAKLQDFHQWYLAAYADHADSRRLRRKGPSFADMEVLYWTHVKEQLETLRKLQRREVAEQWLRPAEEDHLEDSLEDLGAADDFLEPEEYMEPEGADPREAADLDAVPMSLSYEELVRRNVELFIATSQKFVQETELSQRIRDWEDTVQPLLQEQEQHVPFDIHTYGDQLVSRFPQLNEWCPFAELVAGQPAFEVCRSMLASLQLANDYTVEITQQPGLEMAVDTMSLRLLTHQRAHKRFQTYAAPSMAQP
Chain of UniProt P40261 (P40261 whole entry, looked up): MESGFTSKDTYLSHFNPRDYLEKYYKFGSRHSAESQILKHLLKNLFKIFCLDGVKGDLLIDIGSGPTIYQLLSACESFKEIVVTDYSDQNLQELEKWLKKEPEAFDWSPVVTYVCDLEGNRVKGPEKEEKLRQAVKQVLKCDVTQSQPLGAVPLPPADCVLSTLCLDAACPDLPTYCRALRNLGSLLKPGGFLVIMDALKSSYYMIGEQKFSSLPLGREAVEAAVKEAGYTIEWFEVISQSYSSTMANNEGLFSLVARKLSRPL
Chain of UniProt Q8IVI9 (Q8IVI9 whole entry, looked up): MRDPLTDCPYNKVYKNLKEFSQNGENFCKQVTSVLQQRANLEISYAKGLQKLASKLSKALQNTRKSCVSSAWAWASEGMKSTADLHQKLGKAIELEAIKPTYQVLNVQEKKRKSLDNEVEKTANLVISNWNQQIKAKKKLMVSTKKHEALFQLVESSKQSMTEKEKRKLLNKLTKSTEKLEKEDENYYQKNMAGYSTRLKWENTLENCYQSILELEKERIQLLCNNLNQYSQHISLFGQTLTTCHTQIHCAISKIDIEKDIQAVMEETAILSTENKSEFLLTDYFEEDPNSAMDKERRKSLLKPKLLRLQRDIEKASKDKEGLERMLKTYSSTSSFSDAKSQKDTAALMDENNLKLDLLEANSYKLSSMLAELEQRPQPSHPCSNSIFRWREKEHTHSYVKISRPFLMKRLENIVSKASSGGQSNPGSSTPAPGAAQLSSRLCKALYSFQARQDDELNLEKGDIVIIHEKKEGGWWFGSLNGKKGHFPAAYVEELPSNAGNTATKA
Chain of UniProt Q9UHQ1 (Q9UHQ1 whole entry, looked up): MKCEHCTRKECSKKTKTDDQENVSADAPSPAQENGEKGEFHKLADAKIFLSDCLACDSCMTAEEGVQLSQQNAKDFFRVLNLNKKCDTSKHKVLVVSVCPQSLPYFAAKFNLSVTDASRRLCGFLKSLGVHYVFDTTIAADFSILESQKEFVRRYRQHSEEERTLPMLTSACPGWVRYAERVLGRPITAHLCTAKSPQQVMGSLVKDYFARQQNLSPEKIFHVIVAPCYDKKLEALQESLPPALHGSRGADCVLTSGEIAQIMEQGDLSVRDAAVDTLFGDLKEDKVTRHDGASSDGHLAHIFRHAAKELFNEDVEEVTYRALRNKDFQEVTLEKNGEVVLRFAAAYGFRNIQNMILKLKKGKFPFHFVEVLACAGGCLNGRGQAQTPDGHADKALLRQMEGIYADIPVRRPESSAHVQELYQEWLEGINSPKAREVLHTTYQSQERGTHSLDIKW
Chain of UniProt Q9NZJ9 (Q9NZJ9 whole entry, looked up): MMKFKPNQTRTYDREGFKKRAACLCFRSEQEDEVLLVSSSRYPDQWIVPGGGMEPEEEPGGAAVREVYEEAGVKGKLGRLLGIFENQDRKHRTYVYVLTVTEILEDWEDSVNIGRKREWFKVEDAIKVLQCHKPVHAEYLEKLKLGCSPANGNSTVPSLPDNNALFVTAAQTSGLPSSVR

Target | log2 fold change (lapatinib) | log2 fold change (pictilisib) | log2 fold change (crizotinib) | log2 fold change [1] | log2 fold change (duvelisib) | log2 fold change (gandotinib) | log2 fold change (tozasertib) | log2 fold change (doramapimod) | log2 fold change (bafetinib) | log2 fold change [2] | log2 fold change (nilotinib) | log2 fold change [3] | log2 fold change (dasatinib) | log2 fold change [4] | log2 fold change [5] | log2 fold change (quisinostat) | log2 fold change (tipifarnib) | log2 fold change [6] | log2 fold change [7] | log2 fold change [8]
NUP188 (UniProt Q5SRE5) | -0.063 | -0.04 | -0.05 | -0.024 | 0.004 | -0.127 | -0.012 | -0.034 | -0.031 | 0.039 | 0.025 | -0.003 | -0.074 | -0.002 | 0.055 | -0.024 | -0.047 | 0.043 | 0.03 | 0.009
NNMT (UniProt P40261) | -0.017 | 0.037 | -0.065 | -0.072 | 0.066 | 0.015 | 0 | 0.013 | -0.066 | -0.001 | -0.044 | -0.01 | 0.058 | 0.03 | 0.003 | -0.145 | -0.008 | 0.004 | 0.035 | -0.033
MRPL58 (UniProt Q14197) | 0.035 | -0.034 | -0.063 | 0.365 (active) | -0.034 | -0.009 | 0.045 | -0.026 | -0.03 | -0.119 | -0.022 | 0.045 | -0.008 | -0.012 | 0.021 | 0.017 | 0.003 | 0.055 | 0.025 | -0.032
OGFR (UniProt Q9NZT2) | 0.014 | -0.012 | 0.052 | 0.128 | -0.008 | -0.062 | -0.043 | -0.012 | 0.043 | -0.037 | -0.016 | 0.021 | -0.022 | -0.005 | 0.042 | -0.004 | 0.04 | 0.02 | -0.001 | 0.028
NUDT4 (UniProt Q9NZJ9) | -0.01 | -0.055 | 0.032 | 0.166 | -0.039 | -0.188 | -0.022 | -0.076 | 0.117 | -0.304 (active) | 0.115 | -0.03 | 0.038 | -0.002 | 0.006 | 0.129 | 0.11 | 0.018 | -0.059 | 0.022
MYOM1 (UniProt P52179) | 0.099 | 0.009 | 0.054 | -0.082 | -0.02 | 0.065 | -0.137 | -0.436 | -0.252 | 0.05 | -0.127 | -0.078 | 0.058 | 0.039 | 0.023 | 0.115 | 0.01 | 0.083 | -0.016 | -0.035
NCAPD3 (UniProt P42695) | -0.015 | -0.009 | -0.065 | -0.013 | -0.004 | -0.099 | -0.013 | 0.02 | -0.024 | 0.047 | 0.005 | -0.022 | -0.041 | 0.005 | 0.005 | -0.06 | 0.005 | 0.078 | -0.014 | -0.028
NEBL isoform 2 (UniProt O76041) | 0.003 | 0.044 | 0.059 | -0.135 | -0.046 | 0.094 | -0.018 | -0.018 | 0.105 | 0.073 | -0.022 | -0.001 | -0.029 | 0.015 | -0.072 | 0.012 | -0.021 | -0.017 | -0.027 | -0.007
NACC1 (UniProt Q96RE7) | -0.032 | 0.034 | 0.01 | -0.066 | -0.002 | 0.006 | -0.015 | -0.011 | -0.078 | 0.044 | -0.013 | 0.031 | -0.006 | -0.007 | 0.022 | -0.024 | -0.008 | -0.04 | 0.022 | 0.015
PAN2 isoform 2 (UniProt Q504Q3) | -0.044 | 0.045 | -0.085 | 0.003 | 0.041 | -0.053 | 0.27 (active) | 0.09 | -0.108 | 0.084 | 0.072 | 0.013 | -0.012 | 0.046 | 0.079 | -0.036 | -0.049 | 0.056 | 0.02 | -0.028
NOSIP (UniProt Q9Y314) | -0.03 | -0.042 | -0.026 | 0.02 | -0.004 | 0.017 | -0.053 | 0.013 | -0.003 | 0.038 | 0.005 | 0.009 | -0.018 | 0.027 | -0.019 | -0.151 | -0.021 | 0.003 | -0.015 | 0.006
NOSTRIN (UniProt Q8IVI9) | -0.022 | -0.011 | 0.06 | 0.017 | 0.047 | -0.047 | 0.058 | -0.03 | -0.078 | -0.012 | -0.015 | -0.02 | -0.022 | 0.03 | 0.01 | -0.031 | -0.008 | 0.01 | -0.018 | 0.064
NARF (UniProt Q9UHQ1) | -0.027 | 0.01 | 0.032 | 0.001 | 0.029 | 0.008 | 0.02 | 0.012 | -0.008 | -0.04 | -0.029 | 0.011 | 0.01 | -0.031 | 0.014 | -0.03 | -0.062 | 0.017 | -0.079 | 0.005
PANK4 (UniProt Q9NVE7) | -0.019 | -0.037 | -0.052 | -0.049 | -0.009 | 0.125 | 0.001 | -0.001 | -0.06 | 0.022 | 0.028 | -0.006 | -0.086 | -0.006 | 0.003 | -0.054 | 0.009 | 0.038 | -0.003 | -0.045
MSH6 (UniProt P52701) | -0.004 | -0.005 | -0.076 | -0.003 | 0.014 | -0.087 | 0.013 | 0.037 | -0.051 | 0.022 | -0.005 | 0.011 | -0.073 | -0.002 | 0.03 | -0.091 | -0.009 | 0.072 | 0.006 | -0.045
NCAPH2 (UniProt Q6IBW4) | -0.075 | -0.023 | -0.04 | -0.01 | -0.03 | -0.052 | 0.058 | -0.051 | -0.036 | 0.185 | -0.029 | 0 | -0.011 | -0.048 | 0.066 | 0.051 | -0.014 | 0.058 | 0.004 | 0.025

— the supplement of paper PMC10849652
